From PubChem BioAssay
Cruzain noTriton = qHTS Assay for Promiscuous and Specific Inhibitors of Cruzain (without detergent). AID 1476, 2009. purified cruzain, Z-FR-AMC fluorescence, no detergent. Potency, µM, for the others: max response, negative = inhibition, usual class: inhibitors. 200,000 tested, 2.3% active. Cruzipain (Trypanosoma cruzi), P25779;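 also: plate controls were enzyme without inhibitor for no effect and buffer without enzyme for full effect; nearly all actives have a fitted effect of over 40% in size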
Target sequence (P25779 123-467 limits assumed): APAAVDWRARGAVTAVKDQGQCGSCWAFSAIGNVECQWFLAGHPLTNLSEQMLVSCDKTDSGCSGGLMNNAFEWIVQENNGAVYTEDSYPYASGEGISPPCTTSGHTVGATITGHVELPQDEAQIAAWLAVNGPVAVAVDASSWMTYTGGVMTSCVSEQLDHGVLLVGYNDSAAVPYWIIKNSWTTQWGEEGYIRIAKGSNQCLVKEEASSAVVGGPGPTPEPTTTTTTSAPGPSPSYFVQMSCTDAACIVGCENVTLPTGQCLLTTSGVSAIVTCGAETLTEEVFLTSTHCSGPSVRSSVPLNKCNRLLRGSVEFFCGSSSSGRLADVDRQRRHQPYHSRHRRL
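Purified cruzain at 1.5 nM, pre-incubated 15 min with compound at room temperature in 100 mM sodium acetate pH 5.5, 5 mM DTT, 0.00005% Triton X-100. Reaction started with 2 uM Z-FR-AMC; AMC fluorescence increase over 60 s gives rate.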
Cruzain Triton = qHTS Assay for Promiscuous and Specific Inhibitors of Cruzain (with detergent); purified cruzain, Z-FR-AMC fluorescence, 0.01% Triton; 200,000 tested, 0.43% active; Potency, µM, inactives show max response, negative = inhibition, actives largely listed as inhibitors; Cruzipain (Trypanosoma cruzi), P25779;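 also: plate controls were neutral wells for no effect and buffer without enzyme for full effect; nearly all actives have a fitted effect of over 40% in size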
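Sodium acetate buffer (100 mM, pH 5.5) containing 5 mM DTT and 0.01% Triton X-100 hosted 1.5 nM cruzain and test compound for 15 min at room temperature. Cleavage of 2 uM Z-FR-AMC was then tracked by fluorescence.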
Starred values were filed as active, the others as inactive; u = inconclusive. An excerpt weighted towards active compounds, which were near 2.4% of everything screened. Calls follow the shape of the dose curve; as a rule, active = well fitted curve in the direction sought with a large enough effect; inconclusive = small, poorly fitted or top-dose-only effect, or another doubt; inactive = no such curve, though single readings can be large; an effect the other way counts as inactive or inconclusive. Potency is read from the fitted curve at half-maximal effect.

SMILES	Cruzain noTriton	Cruzain Triton
Cc1ccc(NC(=O)Cn2c(O)c(N=NC(=O)c3cc4ccccc4cc3O)c3ccccc32)cc1	10µM*	-9%
NCCNC(=S)S	4%	1%
CCC1CCCCN1c1ccc([N+](=O)[O-])cc1/C=N/NC(=O)Cn1c2ccccc2c(=O)c2ccccc21 (stereo not given)	6.3µM*	-1%
Cc1ccc(C)c2sc(NC(=O)c3ccc(N4C(=O)CCC4=O)cc3)nc12	20µM*	2%
CCOc1ccccc1NC(=O)C(CC(C)C)NS(=O)(=O)c1ccc2c(c1)oc(=O)n2C (stereo not given)	2%	2%
COc1cccc(CCNC(=O)Cn2c(-c3cccs3)cc3ccccc32)c1	1%	-8%
COc1ccc(NC(=O)CN(C)S(=O)(=O)c2ccc3nc(C)sc3c2)cc1Cl	-10%	-7%
COc1cc(/C=N/NC(N)=S)ccc1OCC(=O)Nc1ccc(C)c(C)c1	13µM*	16µM*
COc1cccc(N2CCN(C(=O)CCS(=O)(=O)c3ccc4c(c3)CC(=O)N4C)CC2)c1	17%	-1%
O=C(Cc1ccc(Br)cc1)NC1CCCCC1	4%	-6%
O=C(/C=C/c1cccc([N+](=O)[O-])c1)c1cccs1	-1%	-2%
Cc1ccc(-c2csc(NC(=O)c3cccc(S(=O)(=O)N4CCN(C)CC4)c3)n2)cc1	-4%	-13%
CCc1ccc(S(=O)(=O)/N=C2/C=C(Sc3ncn[nH]3)C(=O)c3ccccc32)cc1	25µM*	-14%
O=c1ccsn1Cc1ccccc1	13µM*	u
O=c1[nH]c(N/N=C/c2ccccc2Br)nnc1-c1ccccc1	13µM*	-11%
COc1cc(OC)c(OC)cc1/C=C/C(=O)c1ccc(NS(=O)(=O)c2ccc(C)cc2)cc1	20µM*	-4%
CCn1c(CCNC(=O)c2ccc(OC)c(OC)c2)nc2ccccc21	-1%	-3%
COc1ccc(-c2nc3n(n2)C(c2ccc(OC)cc2)C(C(=O)Nc2cccnc2)=C(C)N3)cc1 (stereo not given)	u	-4%
COC(=O)COc1cccc(-n2cnnn2)c1	8%	1%
O=C(Cc1cccs1)N/N=C/C(Br)=C/c1ccccc1	16µM*	1%
O=C(COC(=O)C1CCCCC1)Nc1ccc(N2CCCCC2)cc1	-5%	-16%
COc1ccc(CNc2oc(/C=C/c3cc(OC)c(OC)c(OC)c3)nc2C#N)cc1	u	12%
COc1cc(SC#N)ccc1N=Cc1c(C)[nH]n(-c2ccc(C)cc2C)c1=O	-17%	-2%
COCCn1c(CNC(=O)c2cc(OC)c(OC)c(OC)c2)nc2cccnc21	0%	-2%
CN1CCN(C2=C(Cl)C(=O)N(c3ccc(Cl)c(Cl)c3)C2=O)CC1	2.5µM*	2.8µM*
SMILES	Cruzain noTriton	Cruzain Triton
COc1ccccc1C(=O)NC(=S)/C=C1/N(C)c2ccccc2C1(C)C	25µM*	14µM*
CC1=C(C(=O)OC2CCCCCC2)C(c2cccc(Cl)c2)CC(=O)N1 (stereo not given)	-12%	0%
O=C(NCc1ccccn1)c1ccc([N+](=O)[O-])cc1	-9%	-2%
COc1ccc(OC)c(NC(=S)N(CCc2c(C)[nH]c3ccccc23)Cc2cccs2)c1	u	1%
Cc1ccc(C(=O)c2no[n+]([O-])c2C(=O)c2ccc(C)cc2)cc1	25µM*	u
COc1ccc(-c2onc(C)c2C)cc1S(=O)(=O)NCc1ccc(Br)cc1	-2%	-2%
COC(=O)c1ccc(CSc2nc3ccc(Cl)cc3[nH]2)o1	-8%	5%
CCN(CC)C(=O)CSc1nnc([C@@H](N)Cc2ccccc2)o1	25µM*	25µM*
CCc1nnc(NC(=O)CSc2nc(-c3ccc(F)cc3)cc(-c3ccccc3)c2C#N)s1	7.9µM*	0%
O=C(CSC1=Nc2ccccc2N=C(c2ccc(F)cc2)C1)NCc1ccccc1Cl	9%	-3%
O=C(c1ccc(F)cc1)n1ccc(-c2cnc(-c3ccccc3)s2)n1	6.3µM*	3%
COc1ccc(/C=N/Nc2nc(-c3cccc(S(=O)(=O)N4CCCC4)c3)cs2)cc1OC	-29%	-16%
O=C(N/N=C/c1cccc([N+](=O)[O-])c1)c1cc(-c2ccc3c4c(cccc24)CC3)n[nH]1	7.9µM*	-5%
COc1ccc(S(=O)(=O)N2CCN(c3ccccc3)CC2)cc1-c1noc(C)n1	-10%	0%
COc1ccc(C(=O)NCC(c2ccc(N(C)C)cc2)N2CCc3ccccc32)cc1 (stereo not given)	13µM*	u
COc1ccccc1CNc1ncnc2c1c(-c1ccccc1)cn2-c1ccc(Br)cc1	7.9µM*	-1%
O=C(NCc1ccccc1)c1nnc(Cc2cccc(F)c2)o1	-5%	-2%
O=C(CSc1nc(-c2ccccc2)nc2c1Cc1ccccc1O2)Nc1ccccc1	25µM*	9%
O=S(=O)(c1ccccc1)c1nc(-c2ccco2)oc1NCCN1CCOCC1	-1%	-4%
Cc1ccc(NC(=O)CN2C(=O)C(c3ccc(F)cc3)=NC23CCCCC3)c(C)c1	-14%	-6%
CN(Cc1ccccc1)c1ccc2cc(S(=O)(=O)N3CCCCC3)ccc2n1	-6%	1%
O=C(O)COc1ccccc1/C=C1\SC(=S)N(/N=C/c2ccccc2O)C1=O	u	28µM*
O=C(Nc1ccc(N=Nc2ccccc2)cc1)c1ccc(Cl)cc1Cl	13µM*	7%
CCN1CCCC1Cn1cnc2c([nH]c3ccc(C)cc32)c1=O (stereo not given)	-18%	-8%
CCOc1cc(/C=C2\C(=O)N(c3nc(-c4ccc(Br)cc4)cs3)N=C2c2ccccc2)ccc1O	3.2µM*	u
SMILES	Cruzain noTriton	Cruzain Triton
CCSc1nnc2c(n1)OC=Nc1ccc(Br)cc1-2	-16%	-6%
CC(/C=C/c1ccc(N(C)C)cc1)=N/N=C1/NC(=O)CC(C(=O)Nc2ccc(Cl)cc2)S1 (stereo not given)	u	-16%
Cc1cnc(CNc2cc(-c3ccc(C(=O)N(C)C)cc3)ncn2)cn1	1%	-2%
CC(NC(=O)CSc1nc2c(c(C(F)(F)F)n1)CCc1ccccc1-2)c1ccccc1 (stereo not given)	-7%	-8%
CC(C)c1ccc(/C=C/C(=O)Nc2nc3ccc([N+](=O)[O-])cc3s2)cc1	4µM*	4%
COc1ccc(C(=O)NCC(=O)OCC(=O)Nc2cc(OC)ccc2OC)cc1	-18%	u
NCC1O[C@@H](OC2C(N)C[C@H](N)[C@@H](O[C@H]3OC(CO)C(O)C(N)C3O)C2O)C(O)C(O)C1O (stereo not given in full)	2%	0%
Oc1oc(-c2ccccc2)nc1C=Nc1cccc2ccccc12	u	-5%
COc1ccc(C(=O)N2CCC3(CCN(Cc4cc(C(F)(F)F)cc(C(F)(F)F)c4)CC3)CC2)cc1	6%	1%
Cc1ccc(-c2nc3c4ccccc4n(CC(=O)N4CCN(c5ccc(F)cc5)CC4)c(=O)n3n2)cc1	4%	1%
CCc1ccc2[nH]c(=O)c(CN(Cc3ccc(OC)cc3)Cc3nnnn3CCOC)cc2c1	u	-4%
Cc1ccc(C(=O)Nc2cccc3cccnc23)cc1Cl	2%	1%
